According to PubChem BioAssay AID1952 (The Scripps Research Institute Molecular Screening Center, 2009):
Screen size: about 2,400 compounds; about 1,200 (50%) were called active. Cut-off read from the data, not from the text of the source: active = inhibition above about 24%; inactive = the rest. So high a share suggests a set chosen from earlier hits. A selection follows.

Molecular target: Neuropeptides B/W receptor type 1 (Homo sapiens) (UniProt P48145)
Assay: GPR7 receptor antagonists, confirmation, cell-based, fluorescence, single concentration (AID 1952);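 note: stimulated with the GPR7 agonist NPW; 0% = agonist plus vehicle and 100% = vehicle alone without agonist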
Settings: GPR7-expressing cells, calcium fluorescence antagonist mode; at 4.4 µM; hits give high values

Neuropeptides B/W receptor type 1 (Homo sapiens), sequence (P48145 whole entry, looked up): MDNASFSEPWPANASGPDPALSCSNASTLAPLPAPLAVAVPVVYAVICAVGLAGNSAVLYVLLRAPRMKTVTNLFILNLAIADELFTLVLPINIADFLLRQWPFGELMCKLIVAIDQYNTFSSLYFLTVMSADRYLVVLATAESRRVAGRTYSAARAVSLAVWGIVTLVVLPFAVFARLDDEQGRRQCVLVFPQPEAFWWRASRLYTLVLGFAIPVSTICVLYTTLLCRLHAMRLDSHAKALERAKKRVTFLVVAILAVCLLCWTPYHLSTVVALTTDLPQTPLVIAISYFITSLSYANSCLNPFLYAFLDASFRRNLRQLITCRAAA

Structure (SMILES) | inhibition
Cc1ccccc1CN1C(=O)c2ccccc2Sc2ccc(C(=O)NCCCN3CCOCC3)cc21 | 42.4% (active)
CS(=O)(=O)N(Cc1ccc(Cl)cc1)c1ccc(C(=O)NCCSCc2ccco2)cc1 | 32.3% (active)
CS(=O)(=O)N(CC(O)Cn1c2ccccc2c2ccccc21)c1cccc2ccccc12 (stereo not given) | 45% (active)
Cn1c(=O)c([N+](=O)[O-])c(Oc2ccccc2)c2ccccc21 | 17.2% (inactive)
Cc1cc(Cl)ccc1OCCCC(=O)Nc1cccc(-n2cnnn2)c1 | 27.4% (active)
Cc1ccc2[nH]cc(CCNC(=O)c3ccc([N+](=O)[O-])cc3)c2c1 | 40.7% (active)
COc1ccc(C(=O)CSc2nnc(COc3ccccc3)n2Cc2ccco2)cc1 | 19% (inactive)
Cc1cccc(NC(=O)c2cccc(C(=O)Nc3cccc(C)c3C)n2)c1C | 37.8% (active)
CCN(CC)Cc1c(C(=O)OC)nnn1-c1nonc1N | -1.39% (inactive)
C=CCSc1nsc(NC(=O)Nc2cccc(C(C)=O)c2)n1 | 47.2% (active)
COc1cccc(CNCCc2c[nH]c3ccccc23)c1OCc1ccccc1F | 61.5% (active)
COc1cc(NC(=O)CN2C(=O)NC(C)(c3ccc(OC(F)F)cc3)C2=O)cc(OC)c1OC (stereo not given) | 23.2% (inactive)
COc1ccc(NC(=O)C2CCC(CNS(=O)(=O)c3csc(C(N)=O)c3)CC2)cc1OC (stereo not given) | -15.3% (inactive)
CC(NCc1ccccc1OC1CCCC1)c1ccccc1 (stereo not given) | 23.1% (inactive)
Cc1cc2c(cc1C)N(Cc1ccccc1)C1=NCCCN12 | 20.8% (inactive)
Cc1ccc(C(=O)C[n+]2cc(-c3ccccc3)n3c2CCCCC3)cc1 | 27.9% (active)
Cc1ccccc1NC(=S)NC(=O)Cc1ccc(Cl)cc1 | 70.5% (active)
COc1cc(OC)cc(C(=O)N[C@H](C(=O)OCC(=O)NC(C)c2ccccc2)C(C)C)c1 (stereo not given in full) | 79.4% (active)
O=C(NC(=O)c1ccccc1)Nc1ccccc1O | 12.2% (inactive)
COc1ccc(OC)c(C(c2nnnn2C(C)(C)C)N2CCc3ccccc3C2)c1 (stereo not given) | 5.35% (inactive)
O=C(CC(=O)Nc1ccc(Cl)c(Cl)c1)N/N=C/c1ccc(O)cc1 | 10.9% (inactive)
CS(=O)(=O)Nc1cccc(C2=NN(S(=O)(=O)c3ccccc3)C(c3cccs3)C2)c1 (stereo not given) | 22.3% (inactive)
CN(C)CCCN(C(=O)c1ccc(S(=O)(=O)N2CCCCCC2)cc1)c1nc2ccc(Br)cc2s1 | 70.5% (active)
CN(C)CCCN(C(=O)c1ccc(S(=O)(=O)N2CCCc3ccccc32)cc1)c1nc2ccc(F)cc2s1 | 73% (active)
O=C(COc1ccc(S(=O)(=O)Nc2cccc(C(F)(F)F)c2)cc1)N1CCOCC1 | 19.6% (inactive)
